According to PubChem BioAssay (NCI):
About 83,000 compounds went through this panel and 20% of them were active in at least one assay; those are over-represented in the sample as a whole.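 Plates (96-well) were seeded with cells, treated with compound at one concentration, and incubated for 48 hours before percent growth was determined.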 Activity calls are given as the source filed them. How the source made its calls: active means growth percent below 10; inactive means the rest.

Experiments:
Test in all cases: NCI-60 one-dose screen, 48 h (100 = growth as untreated, 0 = no growth, -100 = all killed)
Details in all cases: 10 µM unless noted
NCI-H23 lung = system: NCI-H23 lung
NCI-H226 lung = system: NCI-H226 lung
NCI-H322M lung = system: NCI-H322M lung
HOP-62 NSCLC = system: HOP-62 NSCLC
NCI-H460 lung = system: NCI-H460 lung
HOP-92 NSCLC = system: HOP-92 NSCLC
NCI-H522 lung = system: NCI-H522 lung
A549/ATCC NSCLC = system: A549/ATCC NSCLC
786-0 renal = system: 786-0 renal
COLO 205 colon = system: COLO 205 colon
DU-145 prostate = system: DU-145 prostate
K-562 leukemia = system: K-562 leukemia
MALME-3M melanoma = system: MALME-3M melanoma
MDA-MB-231 breast = system: MDA-MB-231 breast
RXF 393 renal = system: RXF 393 renal
SF-268 CNS = system: SF-268 CNS
SF-295 CNS = system: SF-295 CNS
SF-539 CNS = system: SF-539 CNS
UACC-257 melanoma = system: UACC-257 melanoma
M14 melanoma = system: M14 melanoma

Measured: growth

COc1ccc(-c2nc3cc(C(=O)Nc4cc(OC)c(OC)c(OC)c4)ccc3n2C2CCCCC2)cc1
inactive: NCI-H23 lung 93.6% | NCI-H226 lung 86.9% | NCI-H322M lung 97.9% | HOP-62 NSCLC 105% | NCI-H460 lung 99.7% | HOP-92 NSCLC 72.7% | NCI-H522 lung 77.2% | A549/ATCC NSCLC 98.6% | 786-0 renal 107% | COLO 205 colon 110% | DU-145 prostate 103% | K-562 leukemia 76.1% | MALME-3M melanoma 95.6% | MDA-MB-231 breast 88.6% | RXF 393 renal 103% | SF-268 CNS 100% | SF-295 CNS 104% | SF-539 CNS 88.6% | UACC-257 melanoma 100% | M14 melanoma 96%

O=C1Nc2cc(-c3ccc(O)cc3)ccc2/C1=C/c1ccc[nH]1
inactive: HOP-62 NSCLC 24.4% | HOP-92 NSCLC 10.8% | 786-0 renal 10.9% | COLO 205 colon 13.7% | MALME-3M melanoma 15.3% | MDA-MB-231 breast 13.2% | SF-268 CNS 21.7% | UACC-257 melanoma 20% | M14 melanoma 10.9%
active: NCI-H23 lung -16% | NCI-H226 lung 3.63% | NCI-H322M lung 6.56% | NCI-H460 lung 2.66% | NCI-H522 lung 1.89% | A549/ATCC NSCLC 9.14% | DU-145 prostate 1.75% | K-562 leukemia 3.69% | RXF 393 renal -27.3% | SF-295 CNS -20.7% | SF-539 CNS -14.6%

CCN=C1C=CC(=C(c2ccc(N)cc2)c2ccc(N(CC)CC)c(C)c2)C=C1
inactive: A549/ATCC NSCLC 10.3%
active: NCI-H23 lung -14.9% | NCI-H226 lung -30.9% | NCI-H322M lung 3.81% | HOP-62 NSCLC 9.19% | NCI-H460 lung -53.9% | HOP-92 NSCLC -40.5% | NCI-H522 lung -5.45% | 786-0 renal -47.2% | COLO 205 colon -43.1% | DU-145 prostate -20.6% | K-562 leukemia 3.56% | MALME-3M melanoma -31% | MDA-MB-231 breast -17.6% | RXF 393 renal -16.7% | SF-268 CNS 4.51% | SF-295 CNS -19.1% | SF-539 CNS -31.2% | UACC-257 melanoma -0.947% | M14 melanoma -42.1%

COC(=O)c1ccc2oc(NC(=O)c3ccc(Nc4ccc([N+](=O)[O-])cc4C)c([N+](=O)[O-])c3)nc2c1
inactive: NCI-H23 lung 95.9% | NCI-H226 lung 92.1% | NCI-H322M lung 101% | HOP-62 NSCLC 107% | NCI-H460 lung 101% | HOP-92 NSCLC 101% | NCI-H522 lung 94.4% | A549/ATCC NSCLC 100% | 786-0 renal 99.8% | COLO 205 colon 107% | DU-145 prostate 108% | K-562 leukemia 104% | MALME-3M melanoma 100% | MDA-MB-231 breast 105% | RXF 393 renal 103% | SF-268 CNS 97.9% | SF-295 CNS 98.8% | SF-539 CNS 96.1% | UACC-257 melanoma 103% | M14 melanoma 110%

CN1CCN(CCCOc2cccc3nc(Nc4ccc(Cl)c(F)c4)ccc23)CC1
active: COLO 205 colon -54.7% | K-562 leukemia -48.6% | MALME-3M melanoma 1.94% | MDA-MB-231 breast -57.6% | UACC-257 melanoma -31% | M14 melanoma -27.7%
inactive: NCI-H23 lung 63.3% | NCI-H226 lung 58.1% | NCI-H322M lung 33.6% | HOP-62 NSCLC 61% | NCI-H460 lung 13.2% | HOP-92 NSCLC 30.8% | NCI-H522 lung 29.8% | A549/ATCC NSCLC 40.1% | 786-0 renal 64.1% | DU-145 prostate 38.8% | RXF 393 renal 54% | SF-268 CNS 44.3% | SF-295 CNS 46% | SF-539 CNS 16.9%

Cc1ccc(/C=C2\SC(=S)N(CC(=O)NCCCN3CCOCC3)C2=O)cc1
inactive: NCI-H23 lung 99.6% | NCI-H226 lung 91% | NCI-H322M lung 104% | HOP-62 NSCLC 103% | NCI-H460 lung 103% | HOP-92 NSCLC 91.5% | NCI-H522 lung 90.5% | A549/ATCC NSCLC 102% | 786-0 renal 104% | COLO 205 colon 111% | DU-145 prostate 104% | K-562 leukemia 89.6% | MALME-3M melanoma 95.1% | MDA-MB-231 breast 91.9% | RXF 393 renal 101% | SF-268 CNS 96.5% | SF-295 CNS 91.1% | SF-539 CNS 93.7% | UACC-257 melanoma 101% | M14 melanoma 102%

O=C(Nc1cccc2[nH]c(C(F)(F)F)nc12)c1ccc(-n2cnnn2)cc1
inactive: NCI-H23 lung 82.1% | NCI-H226 lung 92.2% | NCI-H322M lung 107% | HOP-62 NSCLC 97.6% | NCI-H460 lung 81.9% | HOP-92 NSCLC 82.5% | NCI-H522 lung 57.3% | A549/ATCC NSCLC 98.1% | 786-0 renal 106% | COLO 205 colon 105% | DU-145 prostate 102% | K-562 leukemia 21.5% | MALME-3M melanoma 84.5% | MDA-MB-231 breast 93.1% | RXF 393 renal 96.1% | SF-268 CNS 96% | SF-295 CNS 92.5% | SF-539 CNS 103% | UACC-257 melanoma 107% | M14 melanoma 107%
